Screens: PubChem BioAssay, National Center for Advancing Translational Sciences (NCATS)
The list is not random: actives were taken first. Their share in the collection is about 0.44%.
EPAC2 ag: qHTS for Agonist of cAMP-regulated guanine nucleotide exchange factor 4 (EPAC2): primary screen; Rap guanine nucleotide exchange factor 4 (Homo sapiens), Q8WZA2; EPAC2 activation, biochemical qHTS; response scale: 100% = 6.5 mM cAMP response; Potency, µM (doses to about 154 µM), usual class: activators; 360,000 compounds, 0.079% hits; AID 720711, 2013; note: nearly all actives have a fitted effect of over 50% in size
Target sequence (Q8WZA2 whole entry, looked up): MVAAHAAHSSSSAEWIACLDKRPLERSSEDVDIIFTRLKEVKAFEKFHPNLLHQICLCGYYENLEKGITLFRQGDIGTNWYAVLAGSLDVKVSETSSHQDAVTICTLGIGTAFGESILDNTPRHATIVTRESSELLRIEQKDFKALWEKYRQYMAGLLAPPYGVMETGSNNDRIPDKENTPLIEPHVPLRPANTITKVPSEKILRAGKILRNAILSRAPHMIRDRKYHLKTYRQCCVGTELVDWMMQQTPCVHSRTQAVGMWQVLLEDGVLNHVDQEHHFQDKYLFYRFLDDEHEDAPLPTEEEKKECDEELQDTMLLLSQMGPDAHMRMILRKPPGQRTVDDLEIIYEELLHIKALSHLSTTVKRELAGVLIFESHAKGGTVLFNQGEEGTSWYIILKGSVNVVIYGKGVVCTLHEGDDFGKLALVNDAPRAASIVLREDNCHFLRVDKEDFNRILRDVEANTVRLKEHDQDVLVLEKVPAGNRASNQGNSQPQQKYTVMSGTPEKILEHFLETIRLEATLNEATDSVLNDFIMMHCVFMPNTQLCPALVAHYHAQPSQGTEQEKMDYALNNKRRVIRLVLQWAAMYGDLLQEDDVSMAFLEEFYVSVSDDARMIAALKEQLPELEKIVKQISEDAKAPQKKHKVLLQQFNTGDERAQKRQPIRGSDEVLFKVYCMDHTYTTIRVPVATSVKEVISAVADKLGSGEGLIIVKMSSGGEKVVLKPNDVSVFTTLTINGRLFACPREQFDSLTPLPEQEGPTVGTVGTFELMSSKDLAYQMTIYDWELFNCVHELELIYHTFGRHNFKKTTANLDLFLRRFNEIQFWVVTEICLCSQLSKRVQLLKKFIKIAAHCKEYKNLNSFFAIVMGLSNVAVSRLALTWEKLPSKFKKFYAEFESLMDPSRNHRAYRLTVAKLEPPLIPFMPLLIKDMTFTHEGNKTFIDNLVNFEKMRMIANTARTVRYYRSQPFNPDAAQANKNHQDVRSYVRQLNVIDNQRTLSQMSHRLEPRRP
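Fluorescence exchange assay: 100 nM EPAC2 with 250 nM RAP1B-BODIPY-GDP and 50 uM GDP; compounds tested as a concentration-titration series (qHTS). Loss of Rap1-bound BODIPY-GDP fluorescence read at 480/540 nm; data normalized to 6.5 mM cAMP.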
EPAC2 antagonist: qHTS for Antagonist of cAMP-regulated guanine nucleotide exchange factor 2 (EPAC2): primary screen | 360,000 compounds, 0.18% hits | EPAC2 GEF exchange of Rap1B-BODIPY-GDP, fluorescence | Potency, µM (series often up to 114 µM), hits mostly inhibitors | Rap guanine nucleotide exchange factor 4 (Homo sapiens), Q8WZA2; note: nearly all actives have a fitted effect of over 45% in size
USP2a block: qHTS Assay for Inhibitors of Ubiquitin-specific Protease USP2a Using CHOP2 as the Reporter | Ubiquitin carboxyl-terminal hydrolase 2 (Homo sapiens), O75604 | USP2 core, Ub-CHOP2 coupled fluorogenic reporter, 485/531 | Potency, µM (titrated, usually from 38.3 µM), hits mostly inhibitors | 330,000 compounds, 0.01% hits
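Deubiquitinase activity read as fluorescence (485/531 nm) after Ub-CHOP2 cleavage activates the enterokinase reporter on its substrate; USP2 core 10nM, Ub-CHOP2 and substrate 25nM each, 30min compound preincubation then 60min RT; data normalized to NEM, curves fitted.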
USP1 inh: Inhibitors of USP1/UAF1: Primary Screen; recombinant USP1/UAF1, Ub-Rhodamine cleavage fluorescence; 390,000 compounds, 0.23% hits; AID 743255, 2014; Ubiquitin carboxyl-terminal hydrolase 1 (Homo sapiens), O94782; Potency, µM (highest dose often 57.1 µM), usual class: inhibitors; note: nearly all actives have a fitted effect of over 60% in size
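High-throughput fluorogenic screen: 1nM USP1/UAF1 complex, Ub-Rho substrate 150nM final, 50mM HEPES pH 7.8 with 0.5mM EDTA, 0.1 mg/ml BSA, 1mM TCEP and 0.01% Tween-20.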
EPAC1 antag: qHTS for Antagonist of cAMP-regulated guanine nucleotide exchange factor 3 (EPAC1): primary screen. Potency, µM (highest dose often 115 µM), most hits filed as inhibitors. Rap guanine nucleotide exchange factor 3 (Homo sapiens), O95398. 360,000 compounds, 0.14% hits. EPAC1 GEF assay, Rap1b-BODIPY-GDP exchange fluorescence. AID 720709, 2013; note: nearly all actives have a fitted effect of over 50% in size
EPAC1 agonist: qHTS for Agonist of cAMP-regulated guanine nucleotide exchange factor 3 (EPAC1): primary screen; Potency, µM (doses to about 154 µM), most hits filed as activators; EPAC1 agonist qHTS, biochemical assay; response scale: 100% = response to 6.5 mM cAMP; AID 720707, 2013; 360,000 compounds, 0.073% hits; Rap guanine nucleotide exchange factor 3 (Homo sapiens), O95398; note: nearly all actives have a fitted effect of over 60% in size
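Compounds were pinned as a concentration titration into mixtures of EPAC1 (100 nM), BODIPY-GDP-loaded Rap1B (250 nM) and GDP (50 uM). After 5 min at room temperature, fluorescence was followed for 30 min; activity was scaled to 6.5 mM cAMP.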
Large screens that a line does not name were inactive. Calls come from the whole dose curve; as a rule, active = well fitted curve in the direction sought with a large enough effect; inconclusive = small, poorly fitted or top-dose-only effect, or another doubt; inactive = no such curve, though single readings can be large; an effect the other way counts as inactive or inconclusive.

O=C(CCN1C(=O)/C(=C/c2ccco2)SC1=S)Nc1ccc(C(=O)O)c(O)c1	USP1 inh inconclusive
COc1ccc(C2c3c(n(C)c4ccccc34)C(=O)N2CC(=O)Nc2ccccc2Cl)cc1 (stereo not given)	none (no result: EPAC2 ag, EPAC2 antagonist, USP2a block, EPAC1 antag, EPAC1 agonist)
CC(C)(C)c1ccc(S(=O)(=O)/N=C2\C=C(NS(=O)(=O)c3ccccc3)C(=O)c3ccccc32)cc1	EPAC2 antagonist inconclusive, USP1 inh inconclusive, EPAC1 antag inconclusive
Cc1ccccc1CS(=O)(=O)Cc1ccc(C(=O)NCc2ccc(F)cc2)o1	none (no result: EPAC2 ag, EPAC2 antagonist, USP2a block, EPAC1 antag, EPAC1 agonist)
COc1ccc2sc(N(Cc3cccnc3)C(=O)C3CCCCC3)nc2c1	none (no result: EPAC2 ag, EPAC2 antagonist, USP2a block, EPAC1 antag, EPAC1 agonist)
N#CC(C(=O)NCc1ccccc1)c1nc2ccccc2nc1N1CCCC1 (stereo not given)	EPAC2 ag 89µM, USP1 inh inconclusive
COCCOC(=O)c1c(-c2ccccc2)c(-c2ccccc2)nn(C)c1=O	none (no result: EPAC2 ag, EPAC2 antagonist, USP2a block, EPAC1 antag, EPAC1 agonist)
CC[n+]1ccc(/C=C/c2c[nH]c3ccccc23)cc1	EPAC2 ag 100µM, USP2a block inconclusive, USP1 inh 28.2µM, EPAC1 agonist inconclusive
CC(/C=C1\SC(=S)N(CCC(=O)Nc2cccc(C(=O)O)c2)C1=O)=C\c1ccccc1	EPAC2 antagonist inconclusive, EPAC1 antag 79µM
COc1cccc(C(=O)Nc2cc(C(=O)NCCc3ccccc3)ccc2Cl)c1	none
O=C(c1ccco1)N1N=C2CCCCCC2C1(O)C(F)(F)F (stereo not given)	EPAC2 antagonist 79µM
CN(CC(=O)Nc1ccccc1Sc1ccccc1)C1CCCCC1	EPAC2 antagonist 50.1µM, EPAC1 antag inconclusive
CC1CCN(Cc2c(O)ccc3c(=O)c(Oc4ccccc4Cl)c(C(F)(F)F)oc23)CC1	none (no result: EPAC2 ag, EPAC2 antagonist, USP2a block, EPAC1 antag, EPAC1 agonist)
O=c1cc(CSc2nc3ccccc3c(=O)[nH]2)c2ccc(O)cc2o1	EPAC1 antag 50.1µM
Cc1nc(-c2ccc(C)c(N3CCN(C(=O)Nc4ccc(Br)cc4)CC3)c2)no1	none (no result: EPAC2 ag, EPAC2 antagonist, USP2a block, EPAC1 antag, EPAC1 agonist)
CCC(CO)Oc1cc(NCc2ccccc2)c2ncn(C(C)C)c2c1 (stereo not given)	USP1 inh inconclusive
C[N+]1(C)CCC(=C2c3ccccc3CC(=O)c3sccc32)CC1	USP1 inh 28µM
Cc1ccc(S(=O)(=O)c2nc(-c3ccco3)oc2SCC(C)C)cc1	none (no result: EPAC2 ag, EPAC2 antagonist, USP2a block, EPAC1 antag, EPAC1 agonist)
O=C(O)c1ccccc1NS(=O)(=O)c1ccc(N/N=C/c2ccc(O)c(O)c2)c([N+](=O)[O-])c1	EPAC2 antagonist 56µM, USP1 inh inconclusive, EPAC1 antag 16µM (no result: USP2a block)
Cc1ccc(NS(=O)(=O)c2cc([N+](=O)[O-])ccc2NNC(=S)Nc2cccc(Cl)c2)c(C)c1	EPAC2 antagonist 50µM, USP1 inh inconclusive, EPAC1 antag 50µM
COc1cccc(-c2nnc3sc(-c4ccccc4)nn23)c1	none
Cc1nn(-c2ccccc2)c(N2CCCC2)c1/C=C1\N=C(c2ccc(F)cc2)OC1=O	EPAC2 ag inconclusive
O=C(c1ccccc1)[C@@H]1[C@@H](C(=O)c2ccc(F)cc2)[C@@]2(C(=O)Nc3ccccc32)[C@H]2c3ccccc3C=CN12	USP1 inh 28µM
COc1cccc(/C(O)=C/c2nc3ccc(C(=O)NCCc4cccc(C)c4)cc3[nH]c2=O)c1	EPAC2 ag 112µM, EPAC1 agonist 89µM
COC(=O)CN1C(=O)CSc2ccc(S(=O)(=O)Nc3ccccc3)cc21	none (no result: EPAC2 ag, EPAC2 antagonist, USP2a block, EPAC1 antag, EPAC1 agonist)
Nc1cccc2nsnc12	USP1 inh inconclusive
CCOc1ccc2oc(C(=O)N(C)CC(=O)Nc3ccc(OCC)c(OCC)c3)c(C)c2c1	EPAC1 agonist 56µM
Cc1ccc(C2=N/C(=C\c3c(C)nn(-c4ccccc4)c3N3CCCC3)C(=O)O2)cc1	EPAC2 ag 100µM, USP2a block inconclusive
CCC(COC)Oc1cc(NCc2ccccc2)c2ncn(C(C)C)c2c1 (stereo not given)	USP1 inh 13µM, EPAC1 antag inconclusive
CC(C)CC1=NN2C(=N)/C(=C\c3coc4ccccc4c3=O)C(=O)N=C2S1	EPAC2 ag 63µM, USP2a block inconclusive, USP1 inh 28µM, EPAC1 agonist 63µM
